Results from PubChem BioAssay (NCATS).
Inconclusive results are not listed. A number with no mark means an inactive call. The source made the active and inactive calls. The call rests on the fitted dose curve; in most records, active means well fitted cell-killing curve with a large enough effect; inconclusive means small, poorly fitted or top-dose-only effect, or effect the other way; inactive means flat fitted curve, though single readings scatter. Where a SMILES comes first, the peptide text is derived from it. [ ]: non-standard residue; d: D form. ξ: configuration not given here. ξPhe(βξ-Me) = CC(c1ccccc1)C(N)C(=O)O; ξLac(3-iPr) = CC(C)CC(O)C(=O)O; NMeV = CN[CH](C(=O)O)C(C)C; GABA = NCCCC(=O)O; βAla = NCCC(=O)O

System: C33A
Test: Primary qHTS to identify gynecologic anti-cancer compounds using libraries of approved drugs and bioactive compounds (AID 1345084); further: nearly all actives have a fitted effect of over 55% in size
Conditions: Gynecologic cancer cell panel viability, ATPlite luminescence, 48 h; series mostly up to 57.5 µM; activity change, negative = cytotoxicity: at the top concentration
How it was run: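 Cells, 1,000 per well, were allowed to settle for 16 h at 37 C before compound addition. Five concentrations were tested for 48 h, and viability was read by ATPlite luminescence after 15 min at room temperature.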
On the % scale 0 is the no-effect control and ±100 the full control effect; potency means the concentration at half of the fitted maximal effect.

SMILES	activity change, negative = cytotoxicity	Potency
Nc1nc(Nc2ccc(S(N)(=O)=O)cc2)n(C(=S)Nc2c(F)cccc2F)n1	-11.8%	
CS(=O)(=O)c1ccc(-c2nnc(/C=C/c3nnc(-c4ccc(C#N)cc4)o3)n2-c2ccccc2Cl)nc1	-4.11%	
Cc1ccc(-c2ccc3c(ccc4sc5c(c43)NC[C@@H](C)NC5=O)n2)cn1	-4.39%	
C[C@@H]1O[C@@H](O[C@H]2[C@H](O)[C@@H](O[C@@H]3O[C@H](CO)[C@@H](O)[C@H](O[C@@H]4O[C@H](CO)[C@@H](O)[C@H](O)[C@H]4O)[C@H]3O)[C@H](O[C@H]3CC[C@@]4(C)C(=CC[C@@H]5C4CC[C@@]4(C)C5C[C@@H]5OC6(CC[C@@](C)(CO[C@@H]7O[C@H](CO)[C@@H](O)[C@H](O)[C@H]7O)O6)[C@@H](C)[C@@H]54)C3)O[C@@H]2CO)[C@H](O)[C@H](O)[C@H]1OC1OC(CO)C(O)C(O)C1O (stereo not given in full)	0.138% [at 6.55 µM]	
CC(C)[C@H]1CC[C@@]2(O)COC(=O)[C@H]2[C@@H]1/C=C(\CO)C(=O)O	6.44%	
FC(F)(F)c1cc(-c2ncn(/C=C\c3nnco3)n2)cc(C(F)(F)F)c1	-0.57%	
CC(C)NCC(C(=O)N1CCN(c2ncnc3c2C(C)CC3O)CC1)c1ccc(Cl)cc1 (stereo not given)		3.98 µM (active)
O=C1NC(=O)C(c2cn3c4c(cccc24)CCC3)C1c1c[nH]c2ccccc12 (stereo not given)		20 µM (active)
CC1C(OC(=O)c2ccccc2)C(O)C2C(C(=O)O)=COC(OC3OC(CO)C(O)C(O)C3O)C12 (stereo not given)	5.18% [at 25.3 µM]	
CC(C)(C)CCN1C[C@@H]2C(CNC(=O)c3cc(Cl)cc(Cl)c3)[C@@H]2C1 (stereo not given in full)	18.1%	
O=C(CN1C(=O)C2(CCCC2)NCC1c1cc(F)cc(F)c1)Nc1ccc2c(c1)CC1(C2)C(=O)Nc2ncccc21 (stereo not given)	8.22%	
N[C@H]1Cc2ccccc2N(O)C1=O	1.75%	
COc1cc(OC)cc(C(=O)Nc2ccc(Cl)c(-c3nc4ccc(N(C)C)cc4[nH]3)c2)c1	21.2%	
CCC(CC)C(=O)Nc1sc2c(c1C#N)CCC(C(C)(C)CC)C2 (stereo not given)	4.91%	
CC1(C)CC2C(C1)C(C)(O)C13CC1(COC3=O)C2O (stereo not given)	-2.59%	
NC(=O)c1cccc(-c2cc(OC(=O)NC3CCCCC3)ccc2O)c1	-2.5%	
CC1=C(CCC(C)CC(=O)O)[C@@]2(C)CCCC(C)(C)C2CC1=O (stereo not given in full)	3.11% [at 38.5 µM]	
Cc1c[nH]c2nccc(Oc3c(F)cc(Nc4cc(Cl)nc(N)n4)cc3F)c12	-8.69%	
CCOC(=O)c1cc(C#N)c(N2CCC(C(=O)NS(=O)(=O)Cc3ccccc3)CC2)nc1C	8.08%	
COc1cc(O)cc(C)c1C(=O)O[C@H]1[C@@H](OC(C)=O)[C@H](n2ccc(=O)[nH]c2=O)O[C@@H]1CO	-0.213% [at 25.3 µM]	

SMILES	activity change, negative = cytotoxicity	Potency
C=C[C@]1(C)C=C2CCC3C(C)(CCC[C@@]3(C)C(=O)O)C2CC1 (stereo not given in full)	13.4% [at 38.5 µM]	
C[C@@H]1O[C@@H](O[C@H]2[C@H](O)[C@@H](C(=O)O)O[C@@H](O[C@H]3CC[C@@]4(C)C(CC[C@]5(C)C4CC=C4C6CC(C)(C)CC[C@]6(C(=O)O)CC[C@]45C)C3(C)C)[C@@H]2O[C@@H]2OC[C@@H](O)[C@H](O)[C@H]2O)[C@H](O)[C@H](O)[C@H]1O (stereo not given in full)	12.7% [at 11.6 µM]	
CC(=O)OC/C=C(\C)C(CC1C(C)=C(OC(C)=O)C(=O)C2C(C)(C)C(O)CCC12C)OC(C)=O (stereo not given)	-1.47% [at 25.3 µM]	
CC1NC(=O)CCCNC(=O)C(Cc2c[nH]c3ccccc23)NC(=O)C(C)NC(=O)C(C(C)C)NC(=O)C(C(C)c2ccccc2)NC(=O)C(C(C)C)NC1=O (stereo not drawn) (cyclo([GABA]AV[ξPhe(βξ-Me)]VAW); configuration not given here)	7.23% [at 25.3 µM]	
C/C=C(\C)C(=O)O[C@@H]1CC2[C@@H](CC=C3C[C@@H](O[C@H]4C[C@H](OC)[C@H](O[C@H]5C[C@H](OC)[C@H](O[C@@H]6O[C@H](C)[C@@H](O[C@H]7C[C@H](OC)[C@H](O[C@@H]8O[C@H](CO)[C@@H](O)[C@H](O)[C@H]8O)[C@@H](C)O7)[C@H](OC)[C@H]6O)[C@@H](C)O5)[C@@H](C)O4)CC[C@@]32C)[C@@]2(O)CC[C@H](C(C)=O)[C@@]12C (stereo not given in full)	1.36% [at 6.55 µM]	
COc1c(/C=C/C(C)(C)O)ccc2c1C(=O)OCc1cc(C)cc(O)c1O2	-20.6% [at 38.5 µM]	
CCOCc1cc(OC)c(-c2ccc(C[C@H](NC(=O)c3c(F)cccc3F)C(=O)O)cc2)c(OC)c1	-2.35%	
Cc1nc([C@](C)(O)CO)sc1-c1cnc(N)c(O[C@H](C)c2cc(F)ccc2-n2nccn2)c1	-5.88%	
OC[C@H]1O[C@@H](O[C@H]2[C@H](OCc3ccccc3)O[C@H](CO[C@@H]3OC[C@@H](O)[C@H](O)[C@H]3O)[C@@H](O)[C@@H]2O)[C@H](O)[C@@H](O)[C@@H]1O	4.51% [at 25.3 µM]	
CC1(C)C[C@H](O)C[C@@]2(C)OC(=O)C=C12	-3.07%	
C=C(C(=O)O)C1CC2=C(C)CCCC2(C)C[C@@H]1O (stereo not given in full)	0%	
CC[C@@](C)(Nc1ccnc(-c2c[nH]c3ncccc23)n1)C(=O)NCC(F)(F)F	-1.93%	
COc1ccc(-c2c(-c3cc(C(=O)O)ccn3)ncn2C)cc1	20%	
Cc1nc(C)c(-c2ccc(C3CCC(CC(=O)O)CC3)cc2)nc1C(N)=O (stereo not given)	9.27%	
CC(C)CC1OC(=O)C2CCCN2C(=O)CCNC(=O)C(Cc2ccccc2)NC(=O)C(C(C)C)N(C)C(=O)C(C(C)C)N(C)C1=O (stereo not given) (cyclo([ξLac(3-iPr)][NMeV][NMeV]F[βAla]P); configuration not given here)	-12.9% [at 25.3 µM]	
C=C1C(O)C[C@@H]2C(C(=O)O)=CO[C@@H](O[C@@H]3O[C@H](CO)[C@@H](O)[C@H](O)[C@H]3OC(=O)c3ccc(O)cc3)[C@H]12 (stereo not given in full)	-1.1% [at 25.3 µM]	
CC(O)CCC1C(CO[C@@H]2O[C@H](CO)[C@@H](O)[C@H](O)[C@H]2O)CC(O)CC1(C)C (stereo not given in full)	-1.35% [at 38.5 µM]	
CC1=C2C(O)C(=O)OC(c3ccoc3)C2(C)CCC1O (stereo not given)	2.73%	
O=C(Nc1ccccc1-c1cn2c(CN3CCNCC3)csc2n1)c1ccc2ccccc2n1	9.98%	
COC(=O)CC(C)(O)CC(=O)OCc1ccc(O[C@@H]2O[C@H](CO)[C@@H](O)[C@H](O)[C@H]2O)cc1 (stereo not given in full)	0.146% [at 25.3 µM]	
